Shown are actives, neighbours in structure and some others; about 19% of the full set was active somewhere.
HT1080NT lethal – kills 2HG-producing HT-1080-NT fibrosarcoma cells | AID 686970 | 360,000 tested, 1.6% active | HT-1080-NT fibrosarcoma viability, CellTiter-Glo ATP luminescence, 48 h | Potency, µM (titrated, usually from 46.1 µM), without a hit: at the top dose activity, negative = less viability, hits mostly cytotoxic;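 note: NT is the 2HG producing partner of a matched IDH1 knockdown line; potency is the fitted concentration of half-maximal effect; 0% = DMSO-treated cells and -100% = media-only wells without cells; nearly all actives have a fitted effect of over 55% in size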
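750 cells/well, RPMI + 5% FBS; 2 h settle, compound pin-transfer, 48 h at 37 degrees C. CellTiter-Glo 10 min RT, luminescence. Normalized to DMSO and media-only wells.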
DT40 TDP1 CPT – growth inhibition of DT40 Tdp1-/-;hTDP1 cells with camptothecin (screen for TDP1 inhibitors) | chicken DT40 Tdp1-/-;hTDP1 cells + 20 nM CPT, ATP luminescence, 48 h | Potency, µM (titrated, usually from 46.2 µM), for inactives: at the highest dose activity change, negative = growth inhibition, usual class: inhibitors | 420,000 tested, 12% active; note: potency is the fitted concentration of half-maximal effect; nearly all actives have a fitted effect of over 55% in size
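Cell growth measured by CellTiter-Glo luminescence after a minimum 48 h, 37 C compound exposure with 20 nM CPT in Tdp1-knockout DT40 cells stably expressing hTDP1, seeded 400/well; qHTS titration format.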
HT1080 IDH1KD tx – toxicity to HT-1080 IDH1 knockdown cells (counter line). HT-1080 IDH1 knockdown viability, ATP luminescence, 48 h. Potency, µM (titrated, usually from 46.1 µM), for the others: top-dose activity, negative = toxicity, hits mostly cytotoxic. 360,000 tested, 2% active;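 note: potency is the fitted concentration of half-maximal effect; 0% = DMSO wells and -100% = cell-free medium wells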
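HT-1080-IDH1KD cells (IDH1 knocked down), 750/well in RPMI with 5% FBS, treated with compound 48 h at 37 degrees C. Viability by CellTiter-Glo luminescence, normalised to DMSO and no-cell wells; concentration-response curves classed.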
DT40 TDP1 no CPT – qHTS for Inhibitors of human tyrosyl-DNA phosphodiesterase 1 (TDP1): qHTS in cells in absence of CPT; DT40 Tdp1-/- hTDP1 cells, no CPT, ATP luminescence, 48 h; 420,000 tested, 15% active; AID 686978, 2013; Potency, µM (top dose mostly 46.2 µM), inactives show top-dose activity change, negative = growth inhibition, most hits filed as inhibitors; note: potency is the fitted concentration of half-maximal effect; nearly all actives have a fitted effect of over 55% in size
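Chicken DT40 Tdp1-/- cells stably complemented with human TDP1 were seeded at 400 cells/well with DMSO in place of 20 nM camptothecin. After compound pinning, cells grew at least 48 hr at 37 °C; viability read by CellTiter-Glo luminescence.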
ELG1 repair inh – inhibitors of ELG1-dependent DNA repair in HEK293T cells; HEK293T ELG1-luciferase reporter, luminescence, 16 h; DNA damage induced by 5-fluorouridine; 330,000 tested, 2.3% active; Potency, µM (titrated, usually from 46.1 µM), for the others: at the top dose activity change, negative = inhibition, hits mostly inhibitors; note: potency is the fitted concentration of half-maximal effect; nearly all actives have a fitted effect of over 55% in size
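Luminescence from the luciferase reporter, measured 30 min after ONE-Glo reagent at room temperature, was the read-out. Beforehand, 2,000 cells per well were exposed for 16 hr at 37 °C to 5-fluorouridine together with compound or vehicle.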
IL-1B inflam inh – inhibitors of inflammasome signaling (IL-1 beta secretion). THP-1 LPS/ATP IL-1B secretion, AlphaLISA, 16 h; active compounds read low. activity change, % at 57.5 µM. 360,000 tested, 4.7% active. AID 743279; in the data active = activity change below about -50%; inconclusive = mostly about -30% to -49%
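THP-1 cells pretreated 1 hr with compounds (up to 57.5 uM final), then stimulated with LPS (250 ng/mL final) plus ATP (1.25 mM final); secreted IL-1B measured by AlphaLISA after 16 hr, decreased signal indicating inhibition.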
Numbers without * were called inactive; u = inconclusive; x = no result shown; [ ] = another dose, or the depositor's remark. Unless noted, calls come from the whole dose curve; as a rule, active = well fitted curve in the direction sought with a large enough effect; inconclusive = small, poorly fitted or top-dose-only effect, or another doubt; inactive = no such curve, though single readings can be large; an effect the other way counts as inactive or inconclusive. Unless noted, % is set by controls: 0 for no effect and ±100 for the full control effect.

SMILES	HT1080NT lethal	DT40 TDP1 CPT	HT1080 IDH1KD tx	DT40 TDP1 no CPT	ELG1 repair inh	IL-1B inflam inh
COc1ccccc1CC(O)CC1c2c(cc3c(c2OC)OCO3)CCN1C (stereo not drawn)	-12%	12µM*	u	10µM*	x	u
COc1ccccc1-c1cn[nH]c1-c1ccc(O)cc1O	5%	u	0%	u	-22%	4
CC(C)(C)NC(=O)C(c1ccccc1)n1c(=O)c(-c2ccco2)nc2ccccc21 (stereo not drawn)	-24%	u	-9%	u	x	-2
Cc1nc(-c2ccc(S(=O)(=O)N(Cc3ccccc3)C(C)C)cc2)co1	x	u	x	15µM*	x	x
O=c1oc2c(F)cc(F)cc2cc1S(=O)(=O)c1ccc(F)cc1	x	-17%	x	-18%	x	x
CC(C)(C)[C@H]1COC(=O)[C@@H](Cc2ccc(F)cc2)CC/C=C/C[C@@H](CC(=O)N[C@@H](CO)Cc2ccccc2)C(=O)N1	0%	-109%	1%	16µM*	26µM*	-15
CCOc1ccccc1NC(=O)CN(c1cc(C)cc(C)c1)S(=O)(=O)c1c(C)nn(C)c1C	x	21µM*	x	21µM*	x	x
Fc1cccc(Cc2c(-c3cccc(Cl)c3)nc3c4ccccc4ccn23)c1	u	23µM*	u	18µM*	x	17
CC(=O)Oc1ccc(C(=O)Nc2ccc3c(c2)OCCO3)cc1	u	15µM*	u	13µM*	u	u
CCOC(=O)c1cnc(-n2nc(C)cc2C)nc1Nc1ccc(OC)cc1	0%	8.2µM*	-2%	12µM*	u	-13
COc1ccc(NC(=O)CN2C(=O)CCc3cc(S(=O)(=O)N4CCOCC4)ccc32)c(OC)c1	x	3%	x	-4%	x	x
C=CCn1c(SCC(=O)N2CCOCC2)nc2sc(CC)cc2c1=O	-2%	u	-7%	u	u	-9
Cc1cc(C(=O)N/N=C/c2cccc(OC(=O)c3cccc(Br)c3)c2)n[nH]1	-3%	-7%	1%	-2%	u	-15
Cc1cc(C)nc(SCc2nnc(SCC#N)n2-c2cccc(Cl)c2)n1	7%	u	2%	21µM*	-11%	-4
CCn1c(/C(C#N)=C/c2ccccc2Cl)nc2ccccc21	x	u	x	26µM*	x	x
COc1ccc(N2CCN(C(=O)Oc3ccc([N+](=O)[O-])cc3)CC2)cc1	2%	u	-10%	26µM*	x	-18
c1ccc(Cn2c(Sc3nnnn3-c3ccccc3)nnc2-c2ccccc2)cc1	-17%	u	-9%	u	-3%	-59*
Cc1ccc(Cl)cc1N1CCN(CCNC(=O)Nc2ccc(Cl)cc2)CC1	x	12µM*	x	u	x	x
COc1cccc(CNC(=O)c2cc3c(cc2Cl)N2CCCCCC2=NS3(=O)=O)c1	5%	-19%	2%	-20%	-1%	6
COc1ccccc1NC(=O)CCCN1C(=O)C(c2ccccc2)Oc2cccnc21 (stereo not drawn)	4%	16µM*	2%	u	-3%	0
CC1(C)N=C(N)N=C(N)N1c1ccc(C(=O)O)cc1	x	x	x	x	-10%	x
